From PubChem BioAssay AID1159580 (chemical genetic matrix, 2015)
Hit rate of the full screen: of about 5,500 compounds, about 2,000 (36%) were called active. About 18% were inconclusive and are not listed. Cut-off read from the data, not from the text of the source: active = normalized growth mostly below about 0.91 (no sharp cut-off); inconclusive = no clear call, values can overlap the other calls; inactive = mostly above about 0.92. The list shows a part of the results.

Experiment: chemical genetic growth profiling, strain panel (AID 1159580);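 note: tested at 20 µM; growth read once vehicle control cultures reached saturation at 30 °C; 1 = growth at the plate median or of vehicle wells; lower values mean less growth of the strain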
Details: growth OD

Measured: normalized growth

C=C1CCC2C(CC2(C)C)C(=O)CCC1O (stereo unspecified)
inactive: S. cerevisiae deletion strains, locus YJL168C, strain set2, stronger effect = lower value 1.01 | S. cerevisiae deletion strains, locus YJL187C, strain SWE1 (second series), stronger effect = lower value 1.06 | S. cerevisiae deletion strains, locus YJL187C, strain SWE1, stronger effect = lower value 0.993 | S. cerevisiae deletion strains, locus YJR066W, strain TOR1, stronger effect = lower value 0.949 | S. cerevisiae deletion strains, locus YKL009W, strain mrt4, stronger effect = lower value 1.02 | S. cerevisiae deletion strains, locus YKL068W, stronger effect = lower value 1 | S. cerevisiae deletion strains, locus YKL085W, strain MDH1 (second series), stronger effect = lower value 0.993 | S. cerevisiae deletion strains, locus YKL085W, strain MDH1, stronger effect = lower value 0.993 | S. cerevisiae deletion strains, locus YKL160W, strain elf1, stronger effect = lower value 0.982 | S. cerevisiae deletion strains, locus YKR001C, strain vps1, stronger effect = lower value 1.02 | S. cerevisiae deletion strains, locus YKR026C, strain gcn3, stronger effect = lower value 1 | S. cerevisiae deletion strains, locus YKR091W, strain srl3, stronger effect = lower value 0.988 | S. cerevisiae deletion strains, locus YLL001W, strain dnm1, stronger effect = lower value 0.954 | S. cerevisiae deletion strains, locus YLL026W, stronger effect = lower value 1 | S. cerevisiae deletion strains, locus YLL041C, strain sdh2, stronger effect = lower value 0.987 | S. cerevisiae deletion strains, locus YLR027C, strain aat2, stronger effect = lower value 0.996 | S. cerevisiae deletion strains, locus YLR039C, strain RIC1, stronger effect = lower value 1.04 | S. cerevisiae deletion strains, locus YLR058C, strain SHM2, stronger effect = lower value 1.04 | S. cerevisiae deletion strains, locus YLR102C, strain apc9, stronger effect = lower value 1.01 | S. cerevisiae deletion strains, locus YLR113W, strain HOG1, stronger effect = lower value 1.01 | S. cerevisiae deletion strains, locus YLR221C, strain rsa3, stronger effect = lower value 1.04 | S. cerevisiae deletion strains, locus YLR258W, strain gsy2, stronger effect = lower value 0.993 | S. cerevisiae deletion strains, locus YLR262C, strain YPT6 (second series), stronger effect = lower value 1.01 | S. cerevisiae deletion strains, locus YLR268W, strain sec22, stronger effect = lower value 1 | S. cerevisiae deletion strains, locus YLR320W, strain mms22, stronger effect = lower value 1.06 | S. cerevisiae deletion strains, locus YLR342W, strain FKS1, stronger effect = lower value 0.997 | S. cerevisiae deletion strains, locus YLR357W, strain rsc2, stronger effect = lower value 0.981 | S. cerevisiae deletion strains, locus YLR370C, strain arc18, stronger effect = lower value 1 | S. cerevisiae deletion strains, locus YLR371W, strain rom2, stronger effect = lower value 1.02 | S. cerevisiae deletion strains, locus YLR384C, strain iki3, stronger effect = lower value 1.01 | S. cerevisiae deletion strains, locus YLR418C, strain cdc73, stronger effect = lower value 1.05 | S. cerevisiae deletion strains, locus YML016C, strain PPZ1, stronger effect = lower value 1.02 | S. cerevisiae deletion strains, locus YML032C, strain rad52, stronger effect = lower value 1.01 | S. cerevisiae deletion strains, locus YML120C, strain ndi1, stronger effect = lower value 0.965 | S. cerevisiae deletion strains, locus YML124C, strain tub3, stronger effect = lower value 1.01 | S. cerevisiae deletion strains, locus YMR058W, strain fet3, stronger effect = lower value 0.98 | S. cerevisiae deletion strains, locus YMR078C, strain ctf18, stronger effect = lower value 1.01 | S. cerevisiae deletion strains, locus YMR125W, strain sto1, stronger effect = lower value 0.973 | S. cerevisiae deletion strains, locus YMR129W, stronger effect = lower value 1.01 | S. cerevisiae deletion strains, locus YMR205C, strain PFK2, stronger effect = lower value 0.955 | S. cerevisiae deletion strains, locus YMR223W, strain ubp8, stronger effect = lower value 1.03 | S. cerevisiae deletion strains, locus YMR231W, strain pep5, stronger effect = lower value 1.01 | S. cerevisiae deletion strains, locus YMR307W, strain GAS1, stronger effect = lower value 1.07 | S. cerevisiae deletion strains, locus YNL067W, strain RPL9B, stronger effect = lower value 1.03 | S. cerevisiae deletion strains, locus YNL071W, strain lat1, stronger effect = lower value 0.992 | S. cerevisiae deletion strains, locus YNL128W, strain TEP1, stronger effect = lower value 0.993 | S. cerevisiae deletion strains, locus YNL183C, strain NPR1, stronger effect = lower value 0.968 | S. cerevisiae deletion strains, locus YNL209W, strain ssb2, stronger effect = lower value 0.987 | S. cerevisiae deletion strains, locus YNL233W, strain BNI4, stronger effect = lower value 1.05 | S. cerevisiae deletion strains, locus YNL248C, strain rpa49, stronger effect = lower value 1.01 | S. cerevisiae deletion strains, locus YNL250W, strain rad50, stronger effect = lower value 1.05 | S. cerevisiae deletion strains, locus YNL271C, strain bni1, stronger effect = lower value 1.01 | S. cerevisiae deletion strains, locus YNL298W, strain CLA4, stronger effect = lower value 1.03 | S. cerevisiae deletion strains, locus YNL307C, strain MCK1, stronger effect = lower value 1.03 | S. cerevisiae deletion strains, locus YNL322C, strain KRE1 (second series), stronger effect = lower value 0.974 | S. cerevisiae deletion strains, locus YNL322C, strain KRE1, stronger effect = lower value 0.991 | S. cerevisiae deletion strains, locus YNR049C, strain mso1, stronger effect = lower value 0.995 | S. cerevisiae deletion strains, locus YNR052C, strain pop2, stronger effect = lower value 1.03 | S. cerevisiae deletion strains, locus YOL012C, strain htz1 0.879 | S. cerevisiae deletion strains, locus YOL147C, strain pex11, stronger effect = lower value 1 | S. cerevisiae deletion strains, locus YOR001W, strain rrp6, stronger effect = lower value 1.02 | S. cerevisiae deletion strains, locus YOR061W, strain CKA2, stronger effect = lower value 1.02 | S. cerevisiae deletion strains, locus YOR069W, strain VPS5, stronger effect = lower value 1.01 | S. cerevisiae deletion strains, locus YOR070C, strain gyp1, stronger effect = lower value 1.02 | S. cerevisiae deletion strains, locus YOR080W, strain dia2, stronger effect = lower value 0.995 | S. cerevisiae deletion strains, locus YOR083W, strain WHI5, stronger effect = lower value 0.988 | S. cerevisiae deletion strains, locus YOR106W, strain vam3, stronger effect = lower value 0.961 | S. cerevisiae deletion strains, locus YOR136W, strain idh2, stronger effect = lower value 1.01 | S. cerevisiae deletion strains, locus YOR144C, strain elg1, stronger effect = lower value 1 | S. cerevisiae deletion strains, locus YOR184W, strain ser1, stronger effect = lower value 0.989 | S. cerevisiae deletion strains, locus YOR231W, strain MKK1, stronger effect = lower value 0.994 | S. cerevisiae deletion strains, locus YOR265W, strain rbl2, stronger effect = lower value 0.992 | S. cerevisiae deletion strains, locus YOR270C, strain vph1, stronger effect = lower value 0.986 | S. cerevisiae deletion strains, locus YOR290C, strain snf2, stronger effect = lower value 0.956 | S. cerevisiae deletion strains, locus YOR316C, strain cot1, stronger effect = lower value 1.03 | S. cerevisiae deletion strains, locus YPL051W, strain arl3, stronger effect = lower value 1 | S. cerevisiae deletion strains, locus YPL078C, strain atp4, stronger effect = lower value 0.946 | S. cerevisiae deletion strains, locus YPL106C, strain sse1, stronger effect = lower value 0.958 | S. cerevisiae deletion strains, locus YPL240C, strain hsp82, stronger effect = lower value 0.998 | S. cerevisiae deletion strains, locus YPL256C, strain CLN2, stronger effect = lower value 1.02 | S. cerevisiae deletion strains, locus YPR119W, strain clb2, stronger effect = lower value 1.02 | S. cerevisiae deletion strains, locus YPR141C, strain kar3, stronger effect = lower value 1.01 | S. cerevisiae deletion strains, locus YPR163C, strain tif3, stronger effect = lower value 1.02 | S. cerevisiae deletion strains, locus YPR167C, strain met16, stronger effect = lower value 1.02 | S. cerevisiae deletion strains, strain wtn01, stronger effect = lower value 1.01 | S. cerevisiae strains, strain wild type, stronger effect = lower value 0.989
